Measured values: publication PMC4336329 (PLoS ONE, 2015)
The campaign covered roughly 310,000 compounds. About 14,000 (4.5%) showed an effect of 50% or more. Effects have a minus sign here. Many of the other results were omitted from the sample, so strong results are more common in it than they were.

The compounds below were run against human ether-à-go-go-related gene (hERG) potassium channel (human, UniProt Q12809) (assay: primary screen, population patch clamp on CHO cells stably expressing hERG; higher = less effect of the substance).
Sequence of human ether-à-go-go-related gene (hERG) potassium channel (Q12809 whole entry, looked up): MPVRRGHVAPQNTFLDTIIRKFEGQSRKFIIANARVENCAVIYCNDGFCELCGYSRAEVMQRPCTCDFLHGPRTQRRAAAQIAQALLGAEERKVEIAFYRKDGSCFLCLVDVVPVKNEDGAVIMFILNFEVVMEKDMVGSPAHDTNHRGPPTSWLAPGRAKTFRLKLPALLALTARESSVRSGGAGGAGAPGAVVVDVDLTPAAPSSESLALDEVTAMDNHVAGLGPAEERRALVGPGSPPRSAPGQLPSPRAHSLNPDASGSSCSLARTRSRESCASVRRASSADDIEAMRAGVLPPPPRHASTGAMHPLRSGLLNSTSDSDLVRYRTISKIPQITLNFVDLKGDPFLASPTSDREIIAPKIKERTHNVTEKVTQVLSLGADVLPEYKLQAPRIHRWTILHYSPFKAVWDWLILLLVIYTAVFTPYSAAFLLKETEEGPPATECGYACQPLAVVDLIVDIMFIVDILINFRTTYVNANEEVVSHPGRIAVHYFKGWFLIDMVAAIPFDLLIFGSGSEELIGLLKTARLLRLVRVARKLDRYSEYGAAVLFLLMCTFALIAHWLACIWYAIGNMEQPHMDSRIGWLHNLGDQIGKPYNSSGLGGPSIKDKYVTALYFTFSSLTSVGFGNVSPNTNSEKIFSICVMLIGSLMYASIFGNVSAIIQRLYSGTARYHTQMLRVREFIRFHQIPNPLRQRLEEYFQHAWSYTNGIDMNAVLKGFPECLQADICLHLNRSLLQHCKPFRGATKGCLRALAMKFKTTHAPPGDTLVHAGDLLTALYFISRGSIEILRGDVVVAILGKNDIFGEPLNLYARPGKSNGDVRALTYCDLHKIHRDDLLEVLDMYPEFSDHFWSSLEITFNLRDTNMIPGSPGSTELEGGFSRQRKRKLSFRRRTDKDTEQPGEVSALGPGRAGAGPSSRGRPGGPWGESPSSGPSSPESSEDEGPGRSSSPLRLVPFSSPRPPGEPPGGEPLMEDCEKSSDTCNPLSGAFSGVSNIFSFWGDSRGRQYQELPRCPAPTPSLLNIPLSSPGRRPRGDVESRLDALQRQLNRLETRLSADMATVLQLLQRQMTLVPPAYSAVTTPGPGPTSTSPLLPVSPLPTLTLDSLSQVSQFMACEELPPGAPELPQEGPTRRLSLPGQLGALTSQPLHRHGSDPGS
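Also: peak tail current of the secondary pulse compared with the same well before compound.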

Row | Compound | hERG current change (%, negative = inhibition) at 10uM
1 | Cc1cc(C)n2nc(NCc3cccc(Br)c3)nc2n1 | -70%
2 | CCOC(=O)N1CCN(Cc2nc(N)nc(Nc3ccc(OC)cc3)n2)CC1 | -62.4%
3 | Cl.c1ccc(CNc2c3c(nc4ccccc24)CCC3)cc1 | -75.3%
4 | COc1ccc(OC)c(S(=O)(=O)N2CCC(C(=O)NCc3ccc4c(c3)OCO4)CC2)c1 | -3.84%
5 | c1csc(CNc2ncnc3nc[nH]c23)c1 | -2.79%
6 | Cc1ccccc1C(=O)NC(C(N)=O)P(=O)(OC(C)C)OC(C)C (stereo not drawn) | -55.2%
7 | O=C(NC(=S)N1CCN(C/C=C/c2ccccc2)CC1)c1ccco1 | -35%
8 | CCOC(=O)N1CCC(N2CCCC(C(=O)c3cccc(OC(C)C)c3)C2)CC1 (stereo not drawn) | -76.8%
9 | COCc1ccc(CN2CCCCC2C(=O)Nc2ccc(Oc3ccccc3)nc2)o1 (stereo not drawn) | -0.373%
10 | O=[N+]([O-])c1cccc(-c2ccc(SCc3ccccn3)nn2)c1 | -6.25%
11 | CC1CCCC(C(=O)O)N1C(=O)CCSC(=O)c1ccccc1 (stereo not drawn) | -0.246%
12 | CC(=O)N1CCN(C(=O)CSc2nc3c(cnn3-c3ccccc3)c(=O)[nH]2)CC1 | -9.1%
13 | CCC(C)NC(=O)COc1ccccc1[N+](=O)[O-] (stereo not drawn) | 16%
14 | Cc1cnn(Cc2cccnc2)c1N | 8.46%
15 | CCN(CC)CC#CCC(OC)(c1ccccc1)c1ccccc1.Cl | -32.5%
16 | OCC1(CCCc2ccccc2)CCN(C2CCSCC2)CC1 | -80.5%
17 | O=C(CN1CCN(c2ccccc2)CC1)Nc1ccc2c(c1)OCCO2 | 5.46%
18 | CCc1ccc(NC(=O)CN2CCc3ccccc3C2)cc1 | -34.2%
19 | N#Cc1c(C(F)(F)F)cc(-c2ccc(F)cc2)nc1SCC(=O)O | 6.06%
20 | Cc1cccc(C(=O)Nc2ccccc2SCC(=O)Nc2ccc(C)c(Cl)c2)c1 | 28.5%
21 | CCN(CC)CC(=O)Nc1cc(N(C)C)nc2ccccc12.O=C(O)C(=O)O | -35.3%

Row | Compound | hERG current change (%, negative = inhibition) at 10uM
22 | COc1ccc(N(C(C)C(=O)N/N=C/c2cccnc2)S(C)(=O)=O)cc1 (stereo not drawn) | -3.44%
23 | COc1ccc(CCN(C)C2CCCN(C(=O)Cn3cnnn3)C2)cc1OC (stereo not drawn) | 10.2%
24 | O=C(Cc1ccc(F)cc1)OCC(=O)c1cc2ccccc2o1 | -2.43%
25 | CC(=O)c1c(-c2ccc(C)cc2)nc2c3ccccc3ccn12 | 10.2%
26 | CC(=O)c1cccc(NC(=O)CCCN(C)S(=O)(=O)c2ccc(F)cc2)c1 | -2.1%
27 | COC(=O)Cc1ccc(NC(=S)N2CCCC(CO)C2)cc1 (stereo not drawn) | -63.2%
28 | CCOC(=O)c1cnc2c(OC)cccc2c1N1CC(C)CC(C)C1 (stereo not drawn) | -17.1%
29 | CC(NC(=O)COC(=O)c1cn(-c2ccccc2)nc1-c1cccs1)c1ccccc1 (stereo not drawn) | 0.115%
30 | Clc1ccc(-c2nc(Cc3ccccc3)no2)cc1 | 11.9%
31 | N#Cc1ccccc1OCC(=O)OCCCOC(=O)COc1ccccc1C#N | 10.1%
32 | CCOc1ccc(CN2CCNC(=O)C2CC(=O)NC2CCOCC2)cc1 (stereo not drawn) | -44.7%
33 | C=CCNC(=O)c1onc(CSc2ccc(F)c(F)c2)c1C(=O)O | 22.4%
34 | CN(CC(=O)Nc1c(Cl)cccc1Cl)C(=O)Cc1cccs1 | 2.98%
35 | O=C(c1ccc(-n2cncn2)c([N+](=O)[O-])c1)N1CCN(S(=O)(=O)c2ccc(Br)cc2)CC1 | -67.5%
36 | Cc1cc2oc(C(=O)N3CCN(CCc4ccccn4)CC3)c(C)c2cc1C | -21.2%
37 | COc1ccc(C(CCN2CCCCC2)c2c(O)cc(OC)cc2OC)cc1 (stereo not drawn) | -75.2%
38 | FC(F)Oc1ccc(NC(=S)NCc2ccccc2)cc1 | -36.9%
39 | CN(C)CCN(C(=O)/C=C/c1cccs1)c1nc2c(F)cc(F)cc2s1.Cl | -47.8%
40 | O=C(COc1ccccc1)Nc1nnc(-c2ccccc2Cl)o1 | 8.56%
41 | Cc1cc(C)n(-c2ccc(C(=O)Nc3cccc([N+](=O)[O-])c3)cc2)n1 | 40.2%
42 | COc1ccc(OC)c(CCNC(=O)CCc2nnc3ccc(N4CCOCC4)nn23)c1 | 16.1%
